Experimental data published in PubChem BioAssay AID2014 (Sanford-Burnham Center for Chemical Genomics, 2009).
In all, about 290,000 compounds went through this assay and about 3,000 (1%) were called active. How the calls were made is not given here. Shown is part of a subset that was picked to be rich in actives.

Molecular target: Polyadenylate-binding protein 1 (Homo sapiens) (UniProt P11940)
Assay: blockers of PABP interaction with poly(A) – biochemical, fluorescence polarization, uHTS, primary screen (AID 2014);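 further: calls also rest on retests at 20 µM and on dose response follow-up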
Details: PABP-poly(A) RNA binding, stronger effect = higher value

Sequence of Polyadenylate-binding protein 1 (Homo sapiens) (P11940 whole entry, looked up): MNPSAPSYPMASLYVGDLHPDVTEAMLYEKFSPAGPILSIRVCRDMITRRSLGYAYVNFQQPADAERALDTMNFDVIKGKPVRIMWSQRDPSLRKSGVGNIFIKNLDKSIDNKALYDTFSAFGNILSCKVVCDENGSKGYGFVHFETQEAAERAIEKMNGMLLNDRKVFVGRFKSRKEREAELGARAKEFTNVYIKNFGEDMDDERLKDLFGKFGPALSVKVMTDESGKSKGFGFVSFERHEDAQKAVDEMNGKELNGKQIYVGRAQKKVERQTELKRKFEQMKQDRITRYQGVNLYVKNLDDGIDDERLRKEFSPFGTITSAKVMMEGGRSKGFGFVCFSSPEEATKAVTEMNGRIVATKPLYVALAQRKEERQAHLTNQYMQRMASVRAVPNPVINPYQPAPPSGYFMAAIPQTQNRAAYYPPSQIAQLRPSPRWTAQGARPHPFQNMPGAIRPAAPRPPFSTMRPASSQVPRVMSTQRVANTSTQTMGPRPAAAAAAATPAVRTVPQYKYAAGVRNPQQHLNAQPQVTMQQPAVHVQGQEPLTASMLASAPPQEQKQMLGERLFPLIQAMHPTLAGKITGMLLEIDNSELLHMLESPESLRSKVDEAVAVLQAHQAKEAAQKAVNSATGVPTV

SMILES | inhibition (at 35 µM) | inhibition (confirmation repeats, at 20 µM)
N#CC1=C(N)C(C#N)(C#N)[C@H](c2ccsc2)[C@H]2COCC=C12 | 111% (inactive) | 0%
Cc1cc(=O)n2[nH]c(-c3cccc(Cl)c3)cc2n1 | 1.6% (inactive) | –
CCn1c(=S)sc2c(=O)n(CC(=O)Nc3ccc(OC)cc3)c(C)nc21 | -6.5% (inactive) | –
CN1/C(=c2/s/c(=C3/C(=O)N(c4ccccc4)NC3=Nc3ccccc3)n(C)c2=O)C(C)(C)c2ccccc21 | 79.2% (active) | –
COc1ccccc1/C=C/C(=O)NC1CC2CCC1C2 (stereo not given) | 13.8% (inactive) | –
O=C1OCC2=C1C(c1ccccc1)CC(=O)N2c1cccc(F)c1 (stereo not given) | 68% (active) | 65.5%
CO/N=C(\N)c1ccc([N+](=O)[O-])cc1 | -0.6% (inactive) | –
Brc1ccc(CSc2ccc(-c3ccco3)nn2)cc1 | -6.1% (inactive) | 5.9%
CCOc1ccc(Br)cc1S(=O)(=O)N1CCC(C(=O)O)CC1 | -2.2% (inactive) | –
Nc1nc(SCC(=O)Nc2cc(C(F)(F)F)ccc2Cl)[nH]c(=O)c1NC(=O)c1ccco1 | 2.8% (inactive) | –
CCCc1ccc(OCCNC(=O)c2ccccc2Br)cc1 | 1.2% (inactive) | –
c1ccc(CCC2=NCCn3cccc32)cc1 | 67.5% (active) | –
CCOc1ccc(N(C(=O)c2snc(C(N)=O)c2N)C(C(=O)NCC2CCCO2)c2c[nH]c3ccccc23)cc1 (stereo not given) | 8.6% (inactive) | –
Cc1ccc(S(=O)(=O)N(CC(=O)NCc2ccco2)c2ccccc2C)cc1 | 3% (inactive) | –
CCc1cccc(C)c1NC(=O)CSc1nnc(-c2ccco2)n1N | -0.1% (inactive) | –
Fc1cccc(Cl)c1CSc1ccc(-c2ccco2)nn1 | -6.6% (inactive) | –
Cc1cc(C)n2nc(SCC(N)=O)nc2n1 | 51.5% (active) | 81.1%
CCn1cc(C(=O)N2CC(C)CC(C)C2)c(=O)c2cc(S(=O)(=O)N3CCCC3)ccc21 (stereo not given) | -11.3% (inactive) | –
Cc1cc(C)c2nc(-c3ccco3)cc(C(=O)O)c2c1 | 91.2% (active) | –
C[n+]1ccc(C(=O)NCc2ccccc2)cc1 | 64.2% (active) | 92.7%
CN=C1S/C(=C\c2ccc(Sc3ccc(Cl)cc3)o2)C(=O)N1C | -5.7% (inactive) | –

SMILES | inhibition (at 35 µM) | inhibition (confirmation repeats, at 20 µM)
COCCCNS(=O)(=O)c1cccc(S(=O)(=O)c2cccc(S(=O)(=O)NCCCOC)c2)c1 | -6.2% (inactive) | –
CCN(CC(=O)NCc1ccco1)S(=O)(=O)c1ccc(F)cc1 | -5.2% (inactive) | –
Cc1ccc(CNC(=O)CCN2C(=O)[C@@H]3Cc4ccccc4CN3C2=O)cc1 | 10.4% (inactive) | –
O=C(c1cccs1)N(C(=O)c1cccs1)c1ccccn1 | 0.2% (inactive) | –
COc1ccc(C(=O)Nc2ccnn2C2CCN(Cc3ccncc3)CC2)cc1 | -4.2% (inactive) | –
Cc1cc(=O)oc(C)c1C(=O)NCc1ccc(F)cc1 | 28.4% (inactive) | –
O=C(O)CCCN1C(=O)c2ccccc2Sc2ncccc21 | 16.4% (inactive) | –
Cc1ccc(N2C(=O)C3C4C=CC(CC4)C3C2=O)cc1Cl (stereo not given) | 0.6% (inactive) | –
Cc1cc(Cl)c2oc(C(=O)NC(C)c3ccncn3)c(C)c2c1 (stereo not given) | -10% (inactive) | –
CC1(C(=O)N/N=C/c2cc3c(cc2Br)OCO3)CC1(Br)Br (stereo not given) | -5.1% (inactive) | –
CCOC(=O)c1c(C)[nH]c(C2=NNC(=NC(C)COC)SC2)c1C (stereo not given) | 50.4% (active) | 104%
CCOC(=O)C1=C(CCc2ccccc2)NC(=O)NC1c1ccc2ccccc2c1 (stereo not given) | -1% (inactive) | –
CC(/C=N/NC(=O)c1ccncc1)=C\c1ccco1 | 14.8% (inactive) | –
Cc1cccn2c(=O)c3cc(C(=O)NCC4CCCO4)c(=N)n(Cc4ccc(F)cc4)c3nc12 (stereo not given) | -1% (inactive) | –
Cc1ccc(SCCSc2ncccn2)cc1 | 8.3% (inactive) | –
Nc1ccc(C(=O)NCc2ccccc2)cc1 | 3.4% (inactive) | –
CCN(CC)c1ccc(/C=N/Nc2nc(C)cc(=O)[nH]2)cc1 | -2.5% (inactive) | –
COc1ccc(OC)c(-n2c(-c3ccn[nH]3)n[nH]c2=S)c1 | -4.8% (inactive) | –
CCNc1c(NS(=O)(=O)c2ccc(C3CCCCC3)cc2)c(=O)oc2ccccc12 | 2.8% (inactive) | –
O=C(NCc1ccco1)/C(=C/c1ccco1)NC(=O)c1ccccc1 | -4% (inactive) | –
Cc1cccc(NC(=O)/C(=C\c2ccco2)NC(=O)c2ccccc2)c1 | 52.1% (active) | –

SMILES | inhibition (at 35 µM) | inhibition (confirmation repeats, at 20 µM)
Cc1[nH]c2ccccc2c1C(=O)CN1CCCC(C)C1 (stereo not given) | 8.2% (inactive) | –
Cc1ccc(S(=O)(=O)N2CCC(Oc3ccc(-n4cnnn4)cc3)CC2)cc1 | 6.3% (inactive) | –
Cc1cc(C(=O)NCCc2ccc(Cl)cc2)c(C)o1 | 0% (inactive) | –
Cc1cc(F)ccc1S(=O)(=O)N1CCCOC1CNC(=O)C(=O)NCCC1=CCCCC1 (stereo not given) | 0.9% (inactive) | –
O=C1CN(C(=O)c2cc(F)cc(F)c2)c2ccccc2N1 | -2.2% (inactive) | –
CNc1nc(-c2ccccc2)cc(-c2ccccc2)n1 | 4.7% (inactive) | –
Cc1ccc(Cc2cnc(N)s2)o1 | 47.2% (active) | 56.6%
Cc1cccc(-c2nnc(SCC(=O)O)n2Cc2ccccc2)c1 | 0.6% (inactive) | –
CC(NC(=O)CCCC1CCCCC1)c1ccc(S(N)(=O)=O)cc1 (stereo not given) | -0.5% (inactive) | –
Cc1ccccc1-n1cc(CNC(=O)C2CCC(=O)N(C3CC3)C2)cn1 (stereo not given) | -10.9% (inactive) | –
O=C(NC(=S)Nc1ncccn1)c1ccccc1Br | 2.7% (inactive) | –
COc1ccc(O)c(C(=O)c2cnc3c(c2)c(-c2ccc(F)cc2)c(C#N)c(=O)n3C)c1 | 7.5% (inactive) | –
CCCCCCc1cc2cc(-c3nnc(-c4ccccc4)o3)c(=O)oc2cc1O | 102% (active) | –
CCOC(=O)CNC(=O)CSc1ncccc1-c1nc2ccccc2[nH]1 | 0.2% (inactive) | –
CN(C)c1ccc(S(=O)(=O)NCC(=O)NCC2CCCCC2)cc1[N+](=O)[O-] | 13.4% (inactive) | –
Cc1ccc(S(=O)(=O)NC(=O)c2cccc(C)c2)cc1 | 4.3% (inactive) | –
Cc1ccc(-n2c(C)cc(/C=N/Nc3ccc([N+](=O)[O-])cn3)c2C)c(C)c1 | 10.5% (inactive) | –
Cc1c(-c2ccccc2)cn2c1-c1ccc(C)n1CC2 | 88.3% (active) | –
Nc1ccc(S(=O)(=O)NC(=O)c2ccccc2)cc1 | 50.5% (active) | 72.5%
Cc1nc(-c2ccc(F)cc2)c(CC(=O)N2CCN(S(=O)(=O)c3ccc(F)cc3)CC2)s1 | 6.2% (inactive) | –
